PubChem BioAssay AID1159580 (chemical genetic matrix, 2015)
Values joined by “and” are separate entries in the source; they are usually repeats but may differ in a detail not shown here. Identical values can stand only once. Screen size: about 5,500 compounds; about 2,000 (36%) were called active. Roughly 18% stayed inconclusive and do not appear here. No stated cut-off is given here; in the data, active means normalized growth mostly below about 0.91 (no sharp cut-off); inconclusive means no clear call, values can overlap the other calls; inactive means mostly above about 0.92. This is one part of the list.

Experiment: chemical genetic growth profiling, strain panel (AID 1159580);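 further: tested at 20 µM; growth read once vehicle control cultures reached saturation at 30 °C; 1 = growth at the plate median or of vehicle wells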
Settings: S. cerevisiae deletion strains, growth OD
[1] = locus YGR229C, strain SMI1, stronger effect = lower value
[2] = locus YNL322C, strain KRE1, stronger effect = lower value

Measured: normalized growth

O=C(O)P(=O)(O)O
active: locus YKR001C, strain vps1, stronger effect = lower value 0.894 | locus YMR307W, strain GAS1, stronger effect = lower value 0.443
inactive: locus YAL013W, strain DEP1, stronger effect = lower value 0.961 | locus YAL021C, strain ccr4, stronger effect = lower value 1.01 | locus YAL026C, strain drs2, stronger effect = lower value 0.979 | locus YAL030W, strain snc1, stronger effect = lower value 0.985 | locus YBL061C, strain skt5, stronger effect = lower value 0.984 | locus YBR009C, strain hhf1, stronger effect = lower value 1.01 | locus YBR021W, strain FUR4, stronger effect = lower value 0.994 | locus YBR023C, strain chs3, stronger effect = lower value 0.969 | locus YBR171W, strain sec66, stronger effect = lower value 0.994 | locus YBR229C, strain ROT2, stronger effect = lower value 0.996 | locus YBR231C, strain swc5, stronger effect = lower value 0.958 | locus YBR279W, strain paf1, stronger effect = lower value 0.981 | locus YCL011C, strain gbp2, stronger effect = lower value 0.982 | locus YCL016C, strain dcc1, stronger effect = lower value 0.998 | locus YCL029C, strain bik1, stronger effect = lower value 0.969 | locus YCL069W, strain vba3, stronger effect = lower value 1 | locus YCR088W, strain abp1, stronger effect = lower value 0.984 | locus YDL005C, strain med2, stronger effect = lower value 0.968 | locus YDL035C, strain GPR1, stronger effect = lower value 1 | locus YDL040C, strain nat1, stronger effect = lower value 0.984 | locus YDL074C, strain BRE1, stronger effect = lower value 0.892 | locus YDL101C, strain DUN1, stronger effect = lower value 0.964 | locus YDL134C, strain PPH21, stronger effect = lower value 1.01 | locus YDL185W, strain tfp1, stronger effect = lower value 0.932 | locus YDL192W, strain arf1, stronger effect = lower value 0.961 | locus YDR001C, strain nth1, stronger effect = lower value 0.976 | locus YDR069C, strain doa4, stronger effect = lower value 0.983 | locus YDR101C, strain arx1, stronger effect = lower value 0.983 | locus YDR137W, strain rgp1, stronger effect = lower value 0.984 | locus YDR150W, strain NUM1, stronger effect = lower value 0.986 | locus YDR159W, strain sac3, stronger effect = lower value 0.963 | locus YDR162C, strain NBP2, stronger effect = lower value 0.902 | locus YDR195W, strain ref2 0.955 | locus YDR297W, strain sur2, stronger effect = lower value 0.992 | locus YDR318W, strain mcm21, stronger effect = lower value 0.976 | locus YDR334W, strain swr1, stronger effect = lower value 0.988 | locus YDR335W, strain msn5, stronger effect = lower value 0.991 | locus YDR388W, stronger effect = lower value 0.967 | locus YDR392W, strain spt3, stronger effect = lower value 0.977 | locus YDR502C, strain sam2, stronger effect = lower value 0.957 | locus YEL003W, strain gim4, stronger effect = lower value 0.984 | locus YEL037C, strain rad23, stronger effect = lower value 0.99 | locus YEL061C, strain CIN8 (second series), stronger effect = lower value 0.975 | locus YEL061C, strain CIN8, stronger effect = lower value 0.984 | locus YER015W, strain faa2, stronger effect = lower value 0.984 | locus YER016W, strain bim1, stronger effect = lower value 0.983 | locus YER110C, stronger effect = lower value 0.936 | locus YER111C, strain swi4, stronger effect = lower value 0.98 | locus YER155C, strain BEM2 (second series), stronger effect = lower value 0.935 | locus YER155C, strain BEM2, stronger effect = lower value 0.983 | locus YER167W, strain BCK2, stronger effect = lower value 0.98 | locus YFR010W, strain ubp6, stronger effect = lower value 0.965 | locus YGL078C, strain dbp3, stronger effect = lower value 0.986 | locus YGL086W, strain mad1, stronger effect = lower value 0.965 | locus YGL167C, strain pmr1, stronger effect = lower value 0.984 | locus YGL173C, strain kem1, stronger effect = lower value 0.992 | locus YGL227W, strain vid30, stronger effect = lower value 0.982 | locus YGL240W, strain doc1, stronger effect = lower value 0.964 | locus YGL248W, strain PDE1, stronger effect = lower value 0.94 | locus YGL253W, strain hxk2, stronger effect = lower value 0.985 | locus YGR078C, strain PAC10, stronger effect = lower value 0.93 | locus YGR135W, strain pre9, stronger effect = lower value 0.945 | [1] 0.886 | locus YGR252W, strain gcn5, stronger effect = lower value 0.911 | locus YHR013C, strain ard1, stronger effect = lower value 0.985 | locus YHR027C, strain rpn1, stronger effect = lower value 0.999 | locus YHR079C, strain IRE1 (second series), stronger effect = lower value 0.963 | locus YHR079C, strain IRE1, stronger effect = lower value 1.05 | locus YHR094C, strain hxt1, stronger effect = lower value 0.982 | locus YHR129C, strain ARP1, stronger effect = lower value 0.973 | locus YHR142W, strain chs7, stronger effect = lower value 0.978 | locus YHR200W, strain rpn10, stronger effect = lower value 0.96 | locus YIL066C, strain RNR3, stronger effect = lower value 0.999 | locus YIL073C, strain SPO22, stronger effect = lower value 0.868 | locus YIL125W, strain kgd1, stronger effect = lower value 0.979 | locus YIR030C, strain dcg1, stronger effect = lower value 0.959 | locus YJL092W, strain hpr5, stronger effect = lower value 0.982 | locus YJL095W, strain BCK1 (second series), stronger effect = lower value 0.993 | locus YJL115W, strain asf1, stronger effect = lower value 0.986 | locus YJL129C, strain trk1, stronger effect = lower value 0.984 | locus YJL134W, strain LCB3, stronger effect = lower value 0.985 | locus YJL154C, strain vps35, stronger effect = lower value 0.977 | locus YJL164C, strain tpk1, stronger effect = lower value 1 | locus YJL166W, strain qcr8, stronger effect = lower value 0.978 | locus YJL168C, strain set2, stronger effect = lower value 0.97 | locus YJL187C, strain SWE1 (second series), stronger effect = lower value 0.942 | locus YJL187C, strain SWE1, stronger effect = lower value 0.965 | locus YJR043C, strain POL32, stronger effect = lower value 0.972 | locus YJR066W, strain TOR1, stronger effect = lower value 0.982 | locus YJR075W, strain HOC1, stronger effect = lower value 0.926 | locus YKL009W, strain mrt4, stronger effect = lower value 0.931 | locus YKL068W, stronger effect = lower value 0.969 | locus YKL085W, strain MDH1 (second series), stronger effect = lower value 0.96 | locus YKL085W, strain MDH1, stronger effect = lower value 0.96 | locus YKL160W, strain elf1, stronger effect = lower value 0.995 | locus YKL190W, strain CNB1, stronger effect = lower value 0.981 | locus YKR026C, strain gcn3, stronger effect = lower value 0.977 | locus YKR091W, strain srl3, stronger effect = lower value 0.986 | locus YLL001W, strain dnm1, stronger effect = lower value 0.991 | locus YLL026W, stronger effect = lower value 1 | locus YLL041C, strain sdh2, stronger effect = lower value 0.989 | locus YLR027C, strain aat2, stronger effect = lower value 0.974 | locus YLR039C, strain RIC1, stronger effect = lower value 0.855 | locus YLR058C, strain SHM2, stronger effect = lower value 0.97 | locus YLR102C, strain apc9, stronger effect = lower value 0.977 | locus YLR113W, strain HOG1, stronger effect = lower value 1.07 | locus YLR221C, strain rsa3, stronger effect = lower value 0.975 | locus YLR258W, strain gsy2, stronger effect = lower value 1 | locus YLR262C, strain YPT6 (second series), stronger effect = lower value 0.967 | locus YLR262C, strain YPT6, stronger effect = lower value 0.842 | locus YLR268W, strain sec22, stronger effect = lower value 0.949 | locus YLR320W, strain mms22, stronger effect = lower value 0.967 | locus YLR330W, strain CHS5, stronger effect = lower value 0.957 | locus YLR342W, strain FKS1 (second series), stronger effect = lower value 0.897 | locus YLR342W, strain FKS1, stronger effect = lower value 0.981 | locus YLR357W, strain rsc2, stronger effect = lower value 0.972 | locus YLR370C, strain arc18, stronger effect = lower value 0.995 | locus YLR371W, strain rom2, stronger effect = lower value 0.982 | locus YLR384C, strain iki3, stronger effect = lower value 1 | locus YLR418C, strain cdc73, stronger effect = lower value 0.91 | locus YML016C, strain PPZ1, stronger effect = lower value 0.984 | locus YML032C, strain rad52, stronger effect = lower value 0.977 | locus YML120C, strain ndi1, stronger effect = lower value 0.98 | locus YML124C, strain tub3, stronger effect = lower value 0.981 | locus YMR058W, strain fet3, stronger effect = lower value 0.983 | locus YMR078C, strain ctf18, stronger effect = lower value 0.956 | locus YMR125W, strain sto1, stronger effect = lower value 0.986 | locus YMR129W, stronger effect = lower value 0.984 | locus YMR205C, strain PFK2, stronger effect = lower value 0.975 | locus YMR223W, strain ubp8, stronger effect = lower value 0.95 | locus YMR231W, strain pep5, stronger effect = lower value 0.993 | locus YMR263W, strain SAP30, stronger effect = lower value 0.938 | locus YNL067W, strain RPL9B, stronger effect = lower value 0.923 | locus YNL071W, strain lat1, stronger effect = lower value 0.99 | locus YNL128W, strain TEP1, stronger effect = lower value 0.925 | locus YNL153C, strain GIM3, stronger effect = lower value 0.968 | locus YNL183C, strain NPR1, stronger effect = lower value 0.975 | locus YNL209W, strain ssb2, stronger effect = lower value 0.983 | locus YNL233W, strain BNI4, stronger effect = lower value 0.923 | locus YNL248C, strain rpa49, stronger effect = lower value 0.981 | locus YNL250W, strain rad50, stronger effect = lower value 0.956 | locus YNL271C, strain bni1, stronger effect = lower value 0.966 | locus YNL298W, strain CLA4, stronger effect = lower value 0.976 | locus YNL307C, strain MCK1, stronger effect = lower value 0.962 | locus YNL322C, strain KRE1 (second series), stronger effect = lower value 0.981 | [2] 0.974 | locus YNR049C, strain mso1, stronger effect = lower value 0.987 | locus YNR052C, strain pop2, stronger effect = lower value 0.971 | locus YOL012C, strain htz1 0.927 | locus YOL147C, strain pex11, stronger effect = lower value 0.976 | locus YOR001W, strain rrp6, stronger effect = lower value 0.981 | locus YOR061W, strain CKA2, stronger effect = lower value 0.98 | locus YOR069W, strain VPS5, stronger effect = lower value 0.986 | locus YOR070C, strain gyp1, stronger effect = lower value 0.988 | locus YOR080W, strain dia2, stronger effect = lower value 0.987 | locus YOR083W, strain WHI5, stronger effect = lower value 0.995 | locus YOR106W, strain vam3, stronger effect = lower value 0.983 | locus YOR136W, strain idh2, stronger effect = lower value 0.968 | locus YOR144C, strain elg1, stronger effect = lower value 0.977 | locus YOR184W, strain ser1, stronger effect = lower value 0.941 | locus YOR231W, strain MKK1, stronger effect = lower value 1.04 | locus YOR265W, strain rbl2, stronger effect = lower value 0.996 | locus YOR270C, strain vph1, stronger effect = lower value 0.961 | locus YOR290C, strain snf2, stronger effect = lower value 0.997 | locus YOR316C, strain cot1, stronger effect = lower value 0.974 | locus YPL051W, strain arl3, stronger effect = lower value 1.01 | locus YPL055C, strain LGE1, stronger effect = lower value 0.948 | locus YPL078C, strain atp4, stronger effect = lower value 1 | locus YPL106C, strain sse1, stronger effect = lower value 0.978 | locus YPL240C, strain hsp82, stronger effect = lower value 0.985 | locus YPL241C, strain CIN2, stronger effect = lower value 0.986 | locus YPL256C, strain CLN2, stronger effect = lower value 1.07 | locus YPR119W, strain clb2, stronger effect = lower value 0.963 | locus YPR141C, strain kar3, stronger effect = lower value 0.958 | locus YPR163C, strain tif3, stronger effect = lower value 0.989 | locus YPR167C, strain met16, stronger effect = lower value 0.963 | strain wtn01, stronger effect = lower value 0.964
0.898 (active) and 1.05 (inactive): locus YHR030C, strain SLT2, stronger effect = lower value
0.738 (active) and 1.03 (inactive): locus YJL095W, strain BCK1, stronger effect = lower value

O=C(O)CP(=O)(O)O
inactive: locus YAL040C, strain CLN3, stronger effect = lower value 1 | locus YCL061C, strain MRC1 (second series), stronger effect = lower value 1 | locus YDR363W, strain ESC2, stronger effect = lower value 1.01 | locus YER002W, strain NOP16, stronger effect = lower value 1.01 | [1] 1.02 | locus YNL175C, strain NOP13, stronger effect = lower value 1.02 | locus YNL197C, strain WHI3, stronger effect = lower value 1.01 | locus YNL224C, strain SQS1, stronger effect = lower value 0.993 | [2] 1.01 | locus YOR083W, strain WHI5 (second series), stronger effect = lower value 1.01
